# About 2,000 (36%) of roughly 5,500 compounds were called active. About 18% were inconclusive and are not listed. The list shows a part of the results. Values without a mark were called inactive. Cut-off read from the data, not from the text of the source: active = normalized growth mostly below about 0.91 (no sharp cut-off); inconclusive = no clear call, values can overlap the other calls; inactive = mostly above about 0.92.
# Experiment: chemical genetic growth profiling, strain panel (AID 1159580);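 note: tested at 20 µM; growth read once vehicle control cultures reached saturation at 30 °C; 1 = growth at the plate median or of vehicle wells; lower values mean less growth of the strain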
# Conditions: S. cerevisiae deletion strains, growth OD
smiles,measurement,setting,value
CC(C)(C)C(=O)/C(C#N)=C/c1c(Cl)cccc1Cl,normalized growth,"locus YAR019C, strain CDC15, stronger effect = lower value",0.366 (active)
same,normalized growth,"locus YBL105C, strain PKC1, stronger effect = lower value",0.373 (active)
same,normalized growth,"locus YBR135W, strain CKS1, stronger effect = lower value",0.894 (active)
same,normalized growth,"locus YBR136W, strain MEC1, stronger effect = lower value",0.722 (active)
same,normalized growth,"locus YDL017W, strain CDC7, stronger effect = lower value",0.695 (active)
same,normalized growth,"locus YDL028C, strain MPS1, stronger effect = lower value",0.919
same,normalized growth,"locus YDL108W, strain KIN28, stronger effect = lower value",0.957
same,normalized growth,"locus YDL214C, strain PRR2, stronger effect = lower value",0.124 (active)
same,normalized growth,"locus YDR052C, strain DBF4, stronger effect = lower value",0.915
same,normalized growth,"locus YDR054C, strain cdc34, stronger effect = lower value",0.291 (active)
same,normalized growth,"locus YDR226W, strain ADK1, stronger effect = lower value",0.913
same,normalized growth,"locus YDR477W, strain SNF1, stronger effect = lower value",0.11 (active)
same,normalized growth,"locus YER123W, strain YCK3, stronger effect = lower value",0.105 (active)
same,normalized growth,"locus YER133W, strain GLC7, stronger effect = lower value",0.108 (active)
same,normalized growth,"locus YFL029C, strain CAK1, stronger effect = lower value",0.315 (active)
same,normalized growth,"locus YFR019W, strain FAB1, stronger effect = lower value",0.108 (active)
same,normalized growth,"locus YFR028C, strain CDC14, stronger effect = lower value",0.575 (active)
same,normalized growth,"locus YGR040W, strain KSS1, stronger effect = lower value",0.112 (active)
same,normalized growth,"locus YGR052W, strain FMP48, stronger effect = lower value",0.136 (active)
same,normalized growth,"locus YGR092W, strain DBF2, stronger effect = lower value",0.11 (active)
same,normalized growth,"locus YHR030C, strain SLT2, stronger effect = lower value",0.111 (active)
same,normalized growth,"locus YHR079C, strain IRE1, stronger effect = lower value",0.112 (active)
same,normalized growth,"locus YHR082C, strain KSP1, stronger effect = lower value",0.137 (active)
same,normalized growth,"locus YHR205W, strain SCH9, stronger effect = lower value",0.000694 (active)
same,normalized growth,"locus YIL147C, strain SLN1, stronger effect = lower value",0.691 (active)
same,normalized growth,"locus YJL095W, strain BCK1, stronger effect = lower value",0.104 (active)
same,normalized growth,"locus YJL157C, strain FAR1, stronger effect = lower value",0.105 (active)
same,normalized growth,"locus YJR016C, strain ILV3, stronger effect = lower value",0.64 (active)
same,normalized growth,"locus YJR066W, strain TOR1 (second series), stronger effect = lower value",0.124 (active)
same,normalized growth,"locus YJR066W, strain TOR1, stronger effect = lower value",0.131 (active)
same,normalized growth,"locus YKL048C, strain ELM1, stronger effect = lower value",0.151 (active)
same,normalized growth,"locus YKL067W, strain YNK1, stronger effect = lower value",0.129 (active)
same,normalized growth,"locus YKL101W, strain HSL1, stronger effect = lower value",0.131 (active)
same,normalized growth,"locus YKL193C, strain SDS22, stronger effect = lower value",0.506 (active)
same,normalized growth,"locus YKL203C, strain TOR2, stronger effect = lower value",0.115 (active)
same,normalized growth,"locus YLR113W, strain HOG1, stronger effect = lower value",0.165 (active)
same,normalized growth,"locus YLR133W, strain CKI1, stronger effect = lower value",0.125 (active)
same,normalized growth,"locus YLR403W, strain SFP1, stronger effect = lower value",0.0102 (active)
same,normalized growth,"locus YML070W, strain DAK1, stronger effect = lower value",0.122 (active)
same,normalized growth,"locus YMR001C, strain CDC5, stronger effect = lower value",0.401 (active)
same,normalized growth,"locus YMR205C, strain PFK2 (second series), stronger effect = lower value",0.142 (active)
same,normalized growth,"locus YMR277W, strain FCP1, stronger effect = lower value",0.397 (active)
same,normalized growth,"locus YNL006W, strain LST8, stronger effect = lower value",0.341 (active)
same,normalized growth,"locus YNL020C, strain ARK1, stronger effect = lower value",0.118 (active)
same,normalized growth,"locus YNL161W, strain CBK1, stronger effect = lower value",0.402 (active)
same,normalized growth,"locus YNL183C, strain NPR1, stronger effect = lower value",0.132 (active)
same,normalized growth,"locus YNL207W, strain RIO2, stronger effect = lower value",0.359 (active)
same,normalized growth,"locus YNL222W, strain SSU72, stronger effect = lower value",0.619 (active)
same,normalized growth,"locus YNL307C, strain MCK1 (second series), stronger effect = lower value",0.105 (active)
same,normalized growth,"locus YOL078W, strain AVO1, stronger effect = lower value",0.492 (active)
same,normalized growth,"locus YOL136C, strain PFK27, stronger effect = lower value",0.116 (active)
same,normalized growth,"locus YOR061W, strain CKA2, stronger effect = lower value",0.157 (active)
same,normalized growth,"locus YOR119C, strain RIO1, stronger effect = lower value",0.115 (active)
same,normalized growth,"locus YOR231W, strain MKK1, stronger effect = lower value",0.131 (active)
same,normalized growth,"locus YOR329C, strain SCD5, stronger effect = lower value",0.513 (active)
same,normalized growth,"locus YPL031C, strain PHO85, stronger effect = lower value",0.102 (active)
same,normalized growth,"locus YPL153C, strain RAD53, stronger effect = lower value",0.115 (active)
same,normalized growth,"locus YPL204W, strain HRR25, stronger effect = lower value",0.11 (active)
same,normalized growth,"locus YPL209C, strain IPL1, stronger effect = lower value",0.495 (active)
same,normalized growth,"locus YPL256C, strain CLN2, stronger effect = lower value",0.152 (active)
same,normalized growth,"locus YPR025C, strain CCL1, stronger effect = lower value",0.652 (active)
same,normalized growth,"locus YPR111W, strain DBF20, stronger effect = lower value",0.949
same,normalized growth,"strain NNK1, stronger effect = lower value",0.265 (active)
same,normalized growth,"strain TSCII, stronger effect = lower value",0.322 (active)

# From PubChem BioAssay AID1159580 (chemical genetic matrix, 2015)
